D1 ag: Allosteric Agonists of the Human D1 Dopamine Receptor: qHTS; HEK293 T-REx D1 cells, calcium flux, agonist mode; activation, % at 2 µM; D(1A) dopamine receptor (Homo sapiens), P21728; 360,000 compounds, 1% hits; in the data active = activation above about 30%
Target sequence (P21728 whole entry, looked up): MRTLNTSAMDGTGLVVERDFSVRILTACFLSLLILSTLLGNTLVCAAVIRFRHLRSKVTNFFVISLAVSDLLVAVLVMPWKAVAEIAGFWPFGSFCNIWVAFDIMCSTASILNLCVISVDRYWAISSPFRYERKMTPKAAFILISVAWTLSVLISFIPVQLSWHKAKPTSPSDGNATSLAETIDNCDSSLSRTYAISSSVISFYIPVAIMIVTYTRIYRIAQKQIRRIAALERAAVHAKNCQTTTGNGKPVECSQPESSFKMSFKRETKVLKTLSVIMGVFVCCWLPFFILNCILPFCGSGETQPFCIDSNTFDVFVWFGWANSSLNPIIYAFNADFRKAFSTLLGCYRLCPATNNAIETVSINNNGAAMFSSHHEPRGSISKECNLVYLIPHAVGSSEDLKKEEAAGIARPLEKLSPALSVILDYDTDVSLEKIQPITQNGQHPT
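Tetracycline-induced HEK293 TREx D1 cells, force-coupled to calcium signalling, were dye-loaded with a no-wash calcium kit. Compound was pin-added after a 10 s baseline. Fluorescence was read kinetically at 1 cycle/s for 180 s, with calcium rises flagged as agonism.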
D1 antagonist: Antagonist of Human D 1 Dopamine Receptor: qHTS. AID 504652, 2011. 360,000 compounds, 3.2% hits. activity change, negative = inhibition, % at 10 µM. HEK293 TREx D1 cells, calcium flux, dopamine EC80; stronger effect = lower value. D(1A) dopamine receptor (Homo sapiens), P21728; in the data active = activity change below about -30%
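Calcium flux readout: force-coupled, inducible Hek293 Trex D1 line, cells induced overnight at 30 C with tetracycline, dye-loaded 30–90 min at RT. Antagonism scored against EC80 dopamine challenge given 180 s after compound.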
D1 PAM: Potentiators of Human D1 Dopamine Receptor: qHTS. D(1A) dopamine receptor (Homo sapiens), P21728. HEK293 TREx D1 cells, calcium flux, dopamine EC20 potentiation. potentiation, % at 10 µM. 360,000 compounds, 0.036% hits. AID 504651, 2011; in the data active = potentiation above about 30%
D3 antag: qHTS of D3 Dopamine Receptor Antagonist: qHTS. D(3) dopamine receptor (Homo sapiens), P35462. D3R cells, DiscoveRx beta-arrestin luminescence, antagonist mode; stronger effect = lower value. max response, negative = inhibition, %. 360,000 compounds, 2.5% hits. AID 652054, 2013; in the data active = max response below about -50%; inconclusive = no clear call, values can overlap the other calls
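Cells expressing the human receptor were seeded at 1500 cells/well, incubated overnight at 37 degrees C in 5% CO2, then exposed to library compounds with dopamine controls for 90 minutes at 37 degrees C before luminescent detection.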
DRD3 agonist: qHTS of D3 Dopamine Receptor Agonist: qHTS. D(3) dopamine receptor (Homo sapiens), P35462. D3R DiscoveRx beta-arrestin cells, luminescence, 90 min. max activation, %. 410,000 compounds, 0.58% hits; in the data active = max activation above about 30%
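Cells at 1500/well, incubated overnight, then treated with pinned compounds (dopamine as control) for 90 min at 37 degrees C. DiscoveRx reagent added for 30 - 60 minutes at room temperature; luminescence read.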
Each line names hits and unclear results; the compound was inactive in the other large screens. Shown are actives, neighbours in structure and some others; about 6.1% of the full set was active somewhere.

Cc1cc(C)c(OCCN(C)C)c(Cl)c1	D1 antagonist -38, D3 antag inconclusive
CCOC(=O)c1[nH]c2ccc(F)cc2c1NC(=O)C(C)N1CCc2cc(OC)c(OC)cc2C1 (centres undefined)	D3 antag -55.2
CCOC(=O)c1ccc(NC(=O)CC2C(=O)N(c3ccc(C)cc3)C(=O)N2C2CCCC2)cc1 (centres undefined)	none (no result: D3 antag)
Cc1ccc(C(C(=O)NC2CCCC2)N(Cc2ccco2)C(=O)CCC(=O)Nc2cc(C)on2)cc1 (centres undefined)	D1 antagonist -31.5
COc1ccc(-c2nc(CNC(=O)NC3CCCCC3)c(C)o2)cc1	none (no result: D3 antag)
COc1ccc(-c2nc(CN(Cc3cnn(C)c3)C(C)C)c(C)o2)c(OC)c1	D1 antagonist -31
COc1ccccc1NS(=O)(=O)c1ccc(-c2cc(C)no2)s1	DRD3 agonist 51.4
Cn1c2c(c3ccccc31)CCN(CCCCN1CCN(c3ccccc3)CC1)C2=O	DRD3 agonist 54 (no result: D1 ag, D1 antagonist, D1 PAM)
CCOC(=O)c1cnc2ccc(C)cc2c1Nc1ccc(N2CCOCC2)cc1	D3 antag -59.3
Cc1noc(C)c1CSCC(=O)Nc1cccc(C(F)(F)F)c1	none (no result: D1 ag, D1 antagonist, D1 PAM)
O=C(NCc1nc2ccccc2[nH]1)c1cccc(Cl)c1	none (no result: D3 antag)
CNC(=O)c1cc(S(=O)(=O)Nc2ccc3c(c2)OCO3)ccc1C	none
COc1ccc(Cn2c(=O)[nH]c3cc(C(=O)Nc4ccc(N5CCN(C)CC5)cc4)ccc32)cc1	none
COc1ccc(NS(=O)(=O)c2ccc(NC(=O)C3CCCO3)cc2)cc1 (centres undefined)	none
COc1ccc(OC)c(N2C(=O)c3ccccc3C2c2nnnn2-c2ccc3c(c2)OCCO3)c1 (centres undefined)	none (no result: D1 ag, D1 antagonist, D1 PAM)
CN(Cc1ccc(Cl)cc1)C(CCc1ccccc1)C(=O)NC1CCCCC1 (centres undefined)	D3 antag -60 (no result: D1 ag, D1 antagonist, D1 PAM)
O=C1Nc2ccc(Cl)cc2C(=O)C1(F)c1ccccc1 (centres undefined)	DRD3 agonist 37
COC(=O)[C@@]12C[C@@H](CC(=O)N3CCN(C(=O)c4ccco4)CC3)C(=O)N(Cc3ccccc3)C1=CCC(C)(C)C2	none (no result: D1 ag, D1 antagonist, D1 PAM)
CCCOc1ccc(Br)cc1/C=N/O	D1 ag 42.6
COc1ccc(C2=NS(=O)(=O)N(C)C(C(=O)Nc3ccc(OC(F)(F)F)cc3)=C2)cc1	D1 antagonist -37 (no result: D3 antag)
CSc1nn(Cc2cccc(Cl)c2)c(N(C(C)=O)C(C)=O)c1S(=O)(=O)c1ccccc1	D1 antagonist -61.0 (no result: D3 antag)
C[C@H](NC(=O)c1nc[nH]c1C(=O)NC(c1ccccc1)c1ccccc1)C(=O)OC(C)(C)C	D3 antag -56
CCCN(CCC)C(C)C(=O)NCC1(c2ccccc2)CCCC1 (centres undefined)	D1 antagonist -41
O=C(CCN1CCN(C(c2ccccc2)c2ccccc2)CC1)N/N=C/c1ccc(O)cc1O	D3 antag inconclusive
CCOc1ccc(C(=O)Nc2cc(-c3nc4ccccc4o3)ccc2C)cc1Cl	none (no result: D3 antag)
CCN1CCN(Cc2c(O)ccc3c(=O)c(Oc4ccccc4C(C)C)c(C(F)(F)F)oc23)CC1	none (no result: D3 antag)
CCN(CC)S(=O)(=O)c1cc(NC(=O)CSc2nc3c(cc2C#N)C(=O)CC(C)(C)C3)ccc1C	DRD3 agonist 34
Cc1ccc(NC(=O)CSc2nn(-c3ccccc3)c(=S)s2)cc1S(=O)(=O)N(C)C	D3 antag -62.8
CCN(CC)CCCCN1c2ccccc2Sc2ccccc21	D1 ag 35, D3 antag -107
Cc1ccc(NC2=C/C(=N/S(=O)(=O)c3cccs3)c3ccccc3C2=O)cc1	D3 antag -71.6
CCCCNC(=O)/C=C/c1ccc(OC)c(Br)c1	D1 antagonist -30
CC(C)OC(=O)CSc1nnc(-c2ccc(Cl)cc2Cl)o1	none
CC(C)(C)C(=O)NC(=S)NNC(=O)c1ccc(-c2ccccc2)cc1	D1 ag 262.4, D3 antag inconclusive (no result: D1 antagonist)
CC(C)(C)C1=CC(=Nc2ccccc2N)C=C(C(C)(C)C)C1=O	D3 antag -50.9
S=c1[nH]ncn1/N=C/c1ccc(Br)cc1	D3 antag -108.8
CCNC(=O)c1ccc(CSc2nc3ccccc3s2)cc1	none
NC(=O)CC(NC(=O)c1ccccc1)c1ccc(NCCOc2ccccc2)c([N+](=O)[O-])c1 (centres undefined)	D1 antagonist -35
O=C(NCCCN1CCOCC1)/C(=C/c1ccc(-c2cccc([N+](=O)[O-])c2)o1)NC(=O)c1ccccc1	none (no result: D1 ag, D1 antagonist, D1 PAM)
CCOC(=O)c1cccc(NC(=O)CN2C(=O)c3ccccc3Sc3ncccc32)c1	none (no result: D3 antag)
CCOC(=O)c1c(S(=O)(=O)N2CCCC(C(=O)N3CCN(c4ccccc4)CC3)C2)c(C)n(C)c1C (centres undefined)	none (no result: D3 antag)
CCn1c(=N)n(CC(O)c2ccccc2)c2ccccc21 (centres undefined)	none
Cn1nnnc1Sc1ncnc2scc(-c3cccc(Cl)c3)c12	none (no result: D3 antag, DRD3 agonist)
COc1ccc(CCn2c(C(C)C)nc3c(c(=O)c4ccccc4n3C)c2=O)cc1	D1 ag 140
Cc1ccc(Nc2cc(C)nc(NCc3ccccc3)n2)cc1	D1 ag 53
CCOC(=O)C(=O)N(C)c1c(CC)nc2c(OCCC3CCCCC3)cccn12	D3 antag -84.4 (no result: D1 ag, D1 antagonist, D1 PAM)
O=C(/C=C/c1cccc([N+](=O)[O-])c1)n1cnc2ccccc21	D3 antag -104
C=C1C(=O)[C@]23C[C@H]1CCC2[C@]1(C)C(=O)CC[C@@](C)(C(=O)O)C1C[C@@H]3O (some centres undefined)	none (no result: D1 ag, D1 antagonist, D1 PAM)
COC(=O)C1=C(C(=O)c2ccccc2)C(c2ccc(OC)c(OC)c2)Nc2nnnn21 (centres undefined)	D3 antag -75
Cc1cccc(C(=O)OCC(=O)NCc2cccs2)c1	none
CN1CCN(/N=C/c2ccc(OCc3ccccc3)cc2)CC1	D1 ag 32, D1 antagonist -69, D3 antag inconclusive
CC(=O)c1cc(C)ccc1OC(=O)CCN1C(=O)C2C3c4ccccc4C(c4ccccc43)C2C1=O (centres undefined)	DRD3 agonist 38
COC(=O)/C=C1\OCc2cc(OCc3ccccc3)ccc21	none (no result: D1 ag, D1 antagonist, D1 PAM)
COc1ccc(NS(=O)(=O)c2ccc(-c3coc(C)n3)cc2)c(OC)c1	D1 antagonist -33
OCCNCc1cc(Br)ccc1OCc1ccc(Cl)cc1Cl	D1 ag 38
COc1cccc(N2CCN(CC(=O)C34CC5CC(CC(C5)C3)C4)CC2)c1	none
CC(C)COc1ccc(-c2cc(C(=O)NN)[nH]n2)cc1	none
CCNC(=S)Nc1ccc(NC(=O)c2ccccc2O)cc1	D3 antag inconclusive
O=C(NCc1ccccc1Cl)c1[nH]c(C(F)(F)F)nc1-c1ccccc1	none (no result: D1 ag, D1 antagonist, D1 PAM)
COc1ccc(NC(=O)c2nnn(CC(=O)Nc3cccc(C)c3C)c2N)c(OC)c1	none (no result: D3 antag)
O=C(/C=C/c1cccc([N+](=O)[O-])c1)N1CCN(S(=O)(=O)c2cccs2)CC1	none
O=C(CCN1C(=O)/C(=C\c2cccs2)SC1=S)Nc1ccc(C(=O)O)cc1	none
COc1cccc2c1O/C(=N\O)C(C(=O)Nc1ccc(C)cc1)C2 (centres undefined)	none
CCCc1cc(=O)[nH]c(SCC(=O)N(C)CC(=O)Nc2ccc(C)cc2)n1	D1 antagonist -36
CC1(C(=O)NS(=O)(=O)c2cccc(C#N)c2)CCN1C(=O)Cc1cc(F)ccc1F (centres undefined)	none (no result: D1 ag, D1 antagonist, D1 PAM)
